Data as given in PubChem BioAssay (EPA / NIEHS).
Where “and” joins values, the source holds several entries; their conditions need not be identical. Equal values may be shown once. Where a structure was tested more than once in an assay, its records may differ in their call. Calls of active or inactive are those of the source. How the source made its calls: active means hit-call score of the fitted dose curve at least 0.9, where 1 is the maximum; inactive means score below 0.9.

The compounds below were run on Macrophage Inflammatory Protein-1 Alpha (MIP1a), CCL3 (gene 6348) (assay: BSK_IMphg_MIP1a: BioMAP Diversity Plus: IMphg Assay for Macrophage Inflammatory Protein-1 Alpha (MIP1a) Biomarker Activity (AID 2284255)). Settings: primary human endothelial cells with macrophages.
Experimental: BSK_IMphg is a cell-based, multiplexed-readout assay that uses venular endothelial cells and macrophages, a human vascular primary cell, with measurements taken at 24 hours after chemical dosing in a microplate: 96-well plate.BSK_IMphg_MIP1a is an assay component measured in the BSK_IMphg assay. It measures MIP-1a antibody related to regulation of gene expression using ELISA technology.Data from the assay component BSK_IMphg_MIP1a was analyzed at the endpoint, BSK_IMphg_MIP1a, in the positive analysis fitting direction relative to DMSO as the negative control and baseline of activity. Using a type of binding reporter, gain or loss-of-signal activity can be used to understand protein changes. To generalize the intended target to other relatable targets, this assay endpoint is annotated to the 'cytokine' intended target family, where the subfamily is 'inflammatory factor'.
The levels of cell surface (or secreted, indicated by the prefix "s") biomarker endpoints were measured by ELISA. Overt cytotoxicity to cells in confluent adherent cultures (all systems other than the BT system) was assessed by measuring total protein levels using sulforhodamine B (SRB) staining in parallel cultures at the time of biomarker measurements, indicated as SRB endpoints. For proliferation assays for adherent cell types, individual cell types are cultured at sub-confluence and relative cell numbers quantified by SRB staining at time points optimized for each system (48 h: 3C and CASM3C systems; 72 h: BT and HDF3CGF systems; 96 h: SAg system). SRB was performed by staining cells with 0.1% SRB after fixation with 10% TCA and reading wells at 560 nm.Viability and proliferation of PBMC (T cells) was quantified by Alamar Blue reduction for the SAg and BT systems. For PBMC viability (referred to as PBMC Cytotoxicity within the assay endpoint names), cells were plated (75,000/well in a 96-well plate) and then chemical samples added for 1 h before addition of activators, SEB and TSST-1 (20 ng/mL final concentration each). Cells were incubated for 90 h. Then, Alamar Blue (20 uL/well) (Invitrogen, Cat DAL1100) was added for 6 h, and the plates were read with a fluorescence microplate reader at 546/580 nm (excitation/emission). For PBMC proliferation, cells were plated and activated as above but incubated for only 16 h prior to addition of Alamar Blue. Plates were read after 6 h.

Compound	outcome	AC50
C=CC(=O)OCCC(F)(F)C(F)(F)C(F)(F)C(F)(F)C(F)(F)C(F)(F)C(F)(F)C(F)(F)F	inactive	
CN(Cc1cnc2nc(N)nc(N)c2n1)c1ccc(C(=O)N[C@@H](CCC(=O)O)C(=O)O)cc1	inactive	
O=C(O)CCC(F)(F)C(F)(F)C(F)(F)C(F)(F)C(F)(F)C(F)(F)F	inactive	7.18 µM (active) and 19.2 µM (active)
CN(CCO)S(=O)(=O)C(F)(F)C(F)(F)C(F)(F)C(F)(F)C(F)(F)C(F)(F)C(F)(F)C(F)(F)F	inactive	
O=C(O)C(F)(F)OC(F)(F)C(F)(F)OC(F)(F)C(F)(F)OC(F)(F)C(F)(F)C(F)(F)C(F)(F)F		36.5 µM (active) and 38.3 µM (active)
O=C(O)CCC(F)(F)C(F)(F)C(F)(F)C(F)(F)C(F)(F)F	inactive	835 nM (active)
O=C(CC(=O)C(F)(F)C(F)(F)C(F)(F)F)c1cccs1		52.5 µM (active) and 24.1 µM (active)
O=P(O)(O)CCC(F)(F)C(F)(F)C(F)(F)C(F)(F)C(F)(F)C(F)(F)C(F)(F)C(F)(F)F	inactive	
O=P(O)(O)CCC(F)(F)C(F)(F)C(F)(F)C(F)(F)C(F)(F)C(F)(F)F	inactive	
O=S(=O)(O)C(F)(F)C(F)(F)C(F)(F)C(F)(F)C(F)(F)C(F)(F)C(F)(F)C(F)(F)C(F)(F)C(F)(F)F	inactive	
OCC(F)(F)C(F)(F)C(F)(F)C(F)(F)C(F)(F)C(F)(F)C(F)(F)C(F)(F)C(F)(F)C(F)(F)C(F)(F)F	inactive	
